About 79,000 compounds went through this panel and 15% of them were active in at least one assay; those are over-represented in the sample as a whole. No stated cut-off is given here; in the data, active means growth inhibition above about 70%; inactive means the rest.
Key:
[1] = NCI Yeast Anticancer Drug Screen. Data for the rad50 strain (AID 155);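 further: 0% = growth of vehicle-only cultures of the same strain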; conditions: S. cerevisiae rad50 strain growth inhibition; at 50.0 µM; active compounds read high
Outline: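 Yeast carrying a defined DNA repair defect were exposed to test compounds, and growth was compared with vehicle-treated controls to give percent inhibition.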

[2] = NCI Yeast Anticancer Drug Screen. Data for the mec2-1 strain (AID 157); conditions: S. cerevisiae mec2-1 strain, at 50.0 µM, active compounds read high
Outline: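 Test agents were screened against the mec2-1 yeast strain, with defined DNA repair or cell cycle alteration. Growth was scored as inhibition against vehicle-only controls.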

[3] = NCI Yeast Anticancer Drug Screen. Data for the sgs1 mgt1 strain (AID 161);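 further: 0% = growth of cultures given vehicle only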; conditions: S. cerevisiae sgs1 mgt1 strain, at 50.0 µM, active compounds read high
Outline: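 Read-out: growth inhibition vs vehicle controls. Cells: mutant yeast strain deficient in DNA damage repair.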

[4] = NCI Yeast Anticancer Drug Screen. Data for the cln2 rad14 strain (AID 165);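 further: 0% = growth equal to vehicle treated cultures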; conditions: S. cerevisiae cln2 rad14 strain, at 50.0 µM, active compounds read high
Outline: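 Growth of compound-exposed yeast (cln2 rad14 genotype) measured and expressed as inhibition relative to vehicle.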

[5] = NCI Yeast Anticancer Drug Screen. Data for the bub3 strain (AID 167); conditions: S. cerevisiae bub3 mutant strain, at 50.0 µM, active compounds read high
Outline: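 Compounds were applied to a genetically altered yeast strain carrying a cell-cycle control defect. Growth inhibition was scored against vehicle-treated controls.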

[6] = NCI Yeast Anticancer Drug Screen. Data for the mlh1 rad18 strain (AID 175); conditions: S. cerevisiae mlh1 rad18 strain growth inhibition; at 50.0 µM; active compounds read high
Outline: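 In this whole-cell yeast screen, a strain with altered DNA damage repair is challenged with compound, and its growth is measured against matched vehicle-treated controls.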

Measured: growth inhibition

CCOC(=O)C(c1ccccc1)C(C)c1ccccc1 (stereo not given)
inactive: [1] -7.5% | [2] -0.4% | [3] 1.85% | [4] 1.9% | [5] -11.3% | [6] -12.2%

Cc1ccc(S(=O)(=O)N(CCOc2c3occc3cc3ccc(=O)oc23)CCN(CCN(CCOc2c3occc3cc3ccc(=O)oc23)S(=O)(=O)c2ccc(C)cc2)S(=O)(=O)c2ccc(C)cc2)cc1
inactive: [1] -10.2% | [2] -11.7% | [3] -14.4% | [4] -31.6% | [5] -21.1% | [6] -6.8%

O=C(O)c1c[n+]([O-])ccc1Cl
inactive: [1] 12.8% | [2] -0.9% | [3] -8% | [4] -42% | [5] -8.2% | [6] 27.1%

c1ccc(COC2NCCN2Cc2ccccc2)cc1 (stereo not given)
inactive: [1] -29.6% | [2] -20.5% | [3] -10.7% | [4] 6.8% | [5] -55.5% | [6] -7.85%

CCOC(=O)c1c(C)c(C)cc(C)c1C
inactive: [1] -4.75% | [2] -7.6% | [3] -5.45% | [4] 6.15% | [5] 2.3% | [6] -10.8%

CC(C)=CCS(=O)c1ccccc1NC1=CC(=O)CC(C)(C)C1 (stereo not given)
inactive: [1] -16.2% | [2] -26.1% | [3] -37.6% | [4] -7.55% | [5] -5.8% | [6] -3.55%

C1=Nc2ccccc2Cn2nncc21
inactive: [1] 19.7% | [2] 21% | [3] 43.1% | [4] 18.4% | [5] 17.1% | [6] 41.5%

COc1ccc(CNC(=O)C2C(=O)C(=O)N(Cc3ccc(OC)c(OC)c3)C2=O)cc1OC (stereo not given)
inactive: [1] 20.8% | [2] -5.45% | [3] -0.9% | [4] 17.1% | [5] -1.25% | [6] 14.7%

CCOc1ccccc1/C=C/C(=O)O
inactive: [1] 4.6% | [2] -9.7% | [3] -11.8% | [4] -19% | [5] -22.1% | [6] -21.4%

Cc1ccc(N=C=Nc2ccc(C)cc2)cc1
inactive: [1] 2.65% | [2] 2.65% | [3] -3.05% | [4] -9.75% | [5] 2.85% | [6] -1.5%

O=C1C=C(O)C(=C/C=C/C=C/c2c(O)cc(O)cc2O)C(O)=C1
inactive: [1] -12.4% | [2] -13.6% | [3] -2.65% | [4] 10.2% | [5] 6.65% | [6] -5.7%

CC(=O)c1ccc2c(c1)-c1ccc(C(C)=O)cc1-2
inactive: [1] -11.9% | [2] -0.7% | [3] -14.4% | [4] -11% | [5] -10.8% | [6] -7.6%

C=CCOc1c(C)cc(C(N)=O)cc1C
inactive: [1] 4.45% | [2] -6.85% | [3] 24.6% | [4] 18.9% | [5] 5.45% | [6] 51.4%

CCc1cccc(CC)c1NC(=O)CC1SC(N)=NC1=O (stereo not given)
inactive: [1] -4.45% | [2] -19.2% | [3] -1.95% | [4] 9.8% | [5] 15.7% | [6] -24.9%

NC(=O)N/N=C(/c1nc2ccc([N+](=O)[O-])cc2[nH]c1=O)C(O)c1ccco1 (stereo not given)
inactive: [1] 5.35% | [2] -9.65% | [3] -11.1% | [4] 19.8% | [5] -19% | [6] 3.5%

CC(=O)Nc1ccc(/C=C2\SC(=S)N(C=C(C#N)C#N)C2=O)cc1
inactive: [1] 3.95% | [2] 12.2% | [3] -10.4% | [4] 38.5% | [5] 15.2% | [6] -2.35%

O=C(O)COc1ccccc1OCC(=O)O
inactive: [1] 17.4% | [2] 7.3% | [3] -8.6% | [4] 0.6% | [5] -0.1% | [6] 1.2%

O=C(OCC1OC(n2ccc(=O)[nH]c2=O)C(F)C1OC(=O)c1ccccc1)c1ccccc1 (stereo not given)
inactive: [1] 24.1% | [2] 4.3% | [3] 8.6% | [4] 17.7% | [5] 7.15% | [6] 2.3%

CCOC1(c2ccccc2)c2ccccc2Sc2ccccc21
inactive: [1] -12.5% | [2] 12.7% | [3] 5.5% | [4] -6.1% | [5] 14.4% | [6] 16.3%

Nc1cc(S(=O)(=O)O)ccc1O
inactive: [1] -1% | [2] -16.1% | [3] -21.9% | [4] -41.9% | [5] 3.05% | [6] -33.5%

— PubChem BioAssay (NCI)
